# Lassa entry inh – qHTS for Inhibitors of binding or entry into cells for Lassa Virus; Lassa virus pseudotype entry inhibition, cell reporter; Potency, µM (series often up to 37.9 µM), for inactives: at the highest dose activity change, negative = inhibition, most hits filed as inhibitors; 300,000 tested, 1.2% active; AID 540256, 2011; calls by dose curve; tested in HEK293 cells; further: potency means the concentration at half of the fitted maximal effect; nearly all actives have a fitted effect of over 50% in size
# Pf growth 96h – Primary qHTS for delayed death inhibitors of the malarial parasite plastid, 96 hour incubation; P. falciparum luciferase reporter growth, 96 h; AID 504834, 2011; 320,000 tested, 6.9% active; Potency, µM (titrated, usually from 28.7 µM), inactives show top-dose activity change, negative = inhibition, hits mostly inhibitors; further: potency means the concentration at half of the fitted maximal effect
#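 Erythrocytes infected with luciferase-expressing P. falciparum were dispensed at 2% hematocrit and 0.05% parasitemia (final), then incubated with compounds 96 hours at 37 C in 5% CO2. Luminescence after detection reagent addition reported growth.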
# HCMV inh – qHTS Assay for inhibitors of the human cytomegalovirus (HCMV). HFF cells, HCMV-luciferase reporter, 72 h; hits give low values. activity change, negative = inhibition, % at 57.5 µM. 410,000 tested, 4.5% active. AID 1259415, 2018; in the data active means activity change below about -60%; inconclusive means no clear call, values can overlap the other calls; inactive means above about -39%
#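 After 16 h attachment at 37C, HFF cells received test compound and HCMV-luciferase (1 PFU/cell); reporter luminescence read 72 h later, data normalized against buffer-only and known inhibitor Salinomycin.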
# HCV inh – qHTS Assay for Inhibitors of Hepatitis C Virus (HCV); Huh7.5.1 HCVcc-Cre infection, luciferase reporter, 44 h; 340,000 tested, 3.4% active; Potency, µM (top dose mostly 41.8 µM), without a hit: top-dose activity change, negative = inhibition, most hits filed as inhibitors; further: potency means the concentration at half of the fitted maximal effect
#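 Antiviral activity was scored by luciferase reporter output from cells infected with HCVcc-Cre (~0.5 moi) in presence of compound, 44 h infection period, cells seeded 1,000/well 4 h prior.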
# Marburg entry inh – qHTS for inhibitors of binding or entry into cells for Marburg Virus. Marburg virus pseudotyped entry inhibition, cell reporter. Potency, µM (doses to about 37.8 µM), for inactives: at the highest dose activity change, negative = inhibition, usual class: inhibitors. 300,000 tested, 1.8% active. AID 540276, 2011; calls by dose curve; tested in HEK293 cells; further: potency means the concentration at half of the fitted maximal effect
# Pf growth 48h – Primary qHTS for delayed death inhibitors of the malarial parasite plastid, 48 hour incubation. Potency, µM (titrated, usually from 28.7 µM), for inactives: top-dose activity change, negative = inhibition, hits mostly inhibitors. 310,000 tested, 5.9% active. P. falciparum luciferase growth in erythrocytes, 48 h; further: potency means the concentration at half of the fitted maximal effect
#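 Here the parasites carry a stable luciferase gene and grow inside erythrocytes in Albumax-based RPMI medium with compound for one erythrocytic cycle. Activity is scored as loss of luminescent signal.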
# * hit, by the source's call; ? = inconclusive; . = no result shown; [ ] = dose if it differs, or a comment. Shown are actives, neighbours in structure and some others; about 14% of the full set was active somewhere. Unless noted, the call rests on the fitted dose curve; in most records, active means well fitted inhibition curve with a large enough effect; inconclusive means small, poorly fitted or top-dose-only effect, or another doubt; inactive means no such curve, though single readings can be large or run the other way. On the % scale 0 is the no-effect control and ±100 the full control effect.
SMILES,Lassa entry inh,Pf growth 96h,HCMV inh,HCV inh,Marburg entry inh,Pf growth 48h
CN(C)CCCN1C(=O)C(O)=C(C(=O)c2cc3ccccc3o2)[C@@H]1c1ccccc1,.,.,.,.,10.5%,.
O=C(CCc1cn(Cc2ccccc2Cl)c2ccccc12)NC1CCCCC1,-28.5%[46.1 µM],.,-72.1*,.,.,.
Cc1cc(N/N=C/c2ccccc2)nc(N)n1,.,-23.0%,0.0,-5.0%,.,?
COc1cc(C(=O)NCCc2sc(-c3ccc(C)cc3)nc2C)cc(OC)c1OC,8.2%[46.1 µM],.,4.3,.,.,.
COC(=O)c1sc(N)c(C(=O)OC)c1COC(=O)c1c(C)noc1C,?,?,10.8,?,?,?
CCN(CC)CCCN(C(=O)c1ccc(OC)cc1)c1nc(-c2ccc(OC)cc2)cs1,?,-28.8%,-62.6*,?,?,1.31µM*
CCOC(=O)c1c(C)[nH]c(C)c1S(=O)(=O)N1CCC(C(=O)Nc2ccc(OC)c(OC)c2)CC1,?,.,13.1,.,.,.
COc1cc(C2NCC(c3ccc(Cl)cc3Cl)c3c2[nH]c2ccccc32)cc(OC)c1OC (stereo not drawn),?,11.7µM*,?,?,15.8µM*,13.1µM*
Fc1ccccc1Oc1nc(-c2ccncc2)nc2ccccc12,.,3.29µM*,-33.4,0.562µM*,.,?
O=C(CSc1nc(-c2ccco2)cc(C(F)(F)F)n1)NN1CCOCC1,-5.1%,24.5%,1.0,-17.3%,-18.5%[46.1 µM],2.3%
CCOC(=O)c1c(NC(=O)CSc2nnnn2C)sc(C)c1-c1ccc(C)cc1,?,2.33µM*,?,?,23.1µM*,8.28µM*
O=C(c1cn(Cc2ccccc2)nc1-c1cccnc1)N1CCN(Cc2ccccc2)CC1,.,?,-15.1,-9.9%,.,?
CC(C)NC(=S)N(CCc1ccncc1)C(C)C,10.9%[46.1 µM],1.31µM*,14.6,9.3%,-5.6%[46.1 µM],-4.3%
CC(=O)Nc1ccc(NC(=O)C(C)NC(C)c2cccc3ccccc23)cc1 (stereo not drawn),?,-12.9%,-24.5,2.7%,?,-12.7%
COc1ccc(OC)c(NC(=O)CNC(c2ccccc2)c2ccccc2)c1,.,9.28µM*,-19.6,?,.,11.7µM*
Cc1c(CCNC=O)cc(C)c2c3c(oc12)CCCC3,23.5%,.,29.0,?,?,.
CC(=O)OC[C@@H]1CN(Cc2ccccc2)C[C@H](n2cnc3c(N(C)C(C)C)ncnc32)O1,.,.,28.0,.,.,.
COc1ccc2[nH]c3c(N4CCC(O)(c5cccc(C(F)(F)F)c5)CC4)ncnc3c2c1,?,2.33µM*,?,6.31µM*,?,14.7µM*
COc1ccc(-c2nc(CSCC(=O)N3CCN(c4ccccc4)CC3)c(C)o2)cc1,-7.4%[46.1 µM],.,-64.8*,.,-0.4%[46.1 µM],.
O=C1c2cccc3c([N+](=O)[O-])ccc(c23)C(=O)N1O,.,22.3%,15.1,0.2%,.,1.3%[0.00184 µM]
CCCN(c1ccc(OCC)cc1)S(=O)(=O)c1ccc2c(c1)CCN2C(=O)CCC(=O)O,24.7%[14.3 µM],-39.2%,14.5,.,0.0%,?
CSc1ccc(CN2CCSCC2)cc1,5.4%,29.7%,-8.3,23.2%,15.0%,2.9%
COc1ccc(Cl)cc1N(CC(=O)NCCSc1ccccn1)S(=O)(=O)c1ccccc1,?,1.65µM*,-0.4,1.6%,-23.1%[46.1 µM],-17.3%
O=C(Nc1ccccc1Oc1cccnc1)C1CCCN(Cc2ccc(F)cc2)C1 (stereo not drawn),.,6.0%,-3.4,-9.6%,.,?
Cc1cc(C(=O)Nc2ccc(Cl)cc2)c(C)n1-c1ccccc1,?,-50.6%,-93.3*,-23.4%,1.12µM*,?
c1ccc2c(c1)CC1CNCc3cccc(c31)S2 (stereo not drawn),?,10.4µM*,-6.2,?,?,?
CC(C)CNc1ncnc2c1ncn2[C@H]1CN(CCN2CCOCC2)C[C@@H](CO)O1,.,.,-16.5,.,.,.
CC(=O)N1c2ccc(S(=O)(=O)N3CCC(C(=O)Nc4ccc(C)cn4)CC3)cc2CC1C (stereo not drawn),.,?,-80.2*,11.2µM*,.,?
CCOC(=O)Nc1ccc2c(c1)N(CCCN(C)C)c1ccccc1CC2,.,13.1µM*,-14.9,?,.,?
